According to PubChem BioAssay (EPA / NIEHS):
The source made the active and inactive calls. How the source made its calls: active means hit-call score of the fitted dose curve at least 0.9, where 1 is the maximum; inactive means score below 0.9.

Test: BSK_KF3CT_SRB: Viability Assessment in the BioMAP Diversity Plus: KF3CT Assay (AID 2283069);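 further: fitted for both signal gain and loss against DMSO baseline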
Details: primary human keratinocytes with fibroblasts
Experimental: BSK_KF3CT is a cell-based, multiplexed-readout assay that uses keratinocytes and foreskin fibroblasts, a human skin primary cell co-culture, with measurements taken at 24 hours after chemical dosing in a 96-well plate.BSK_KF3CT_SRB is an assay component measured in the BSK_KF3CT assay. It measures 0.1% sulforhodamine related to cell death using Sulforhodamine staining technology.Data from the assay component BSK_KF3CT_SRB was analyzed into 1 assay endpoint. This assay endpoint, BSK_KF3CT_SRB, was analyzed with bidirectional fitting relative to DMSO as the negative control and baseline of activity. Using a type of viability reporter, gain or loss-of-signal activity can be used to understand changes in the signaling. Furthermore, this assay endpoint can be referred to as a primary readout, because this assay has produced multiple assay endpoints where this one serves a signaling function. To generalize the intended target to other relatable targets, this assay endpoint is annotated to the cell morphology intended target family, where the subfamily is cell conformation.
The levels of cell surface (or secreted, indicated by the prefix "s") biomarker endpoints were measured by ELISA. Overt cytotoxicity to cells in confluent adherent cultures (all systems other than the BT system) was assessed by measuring total protein levels using sulforhodamine B (SRB) staining in parallel cultures at the time of biomarker measurements, indicated as SRB endpoints. For proliferation assays for adherent cell types, individual cell types are cultured at sub-confluence and relative cell numbers quantified by SRB staining at time points optimized for each system (48 h: 3C and CASM3C systems; 72 h: BT and HDF3CGF systems; 96 h: SAg system). SRB was performed by staining cells with 0.1% SRB after fixation with 10% TCA and reading wells at 560 nm.Viability and proliferation of PBMC (T cells) was quantified by Alamar Blue reduction for the SAg and BT systems. For PBMC viability (referred to as PBMC Cytotoxicity within the assay endpoint names), cells were plated (75,000/well in a 96-well plate) and then chemical samples added for 1 h before addition of activators, SEB and TSST-1 (20 ng/mL final concentration each). Cells were incubated for 90 h. Then, Alamar Blue (20 uL/well) (Invitrogen, Cat DAL1100) was added for 6 h, and the plates were read with a fluorescence microplate reader at 546/580 nm (excitation/emission). For PBMC proliferation, cells were plated and activated as above but incubated for only 16 h prior to addition of Alamar Blue. Plates were read after 6 h.

Q: Which outcome does the source give for `CC(=O)C(C)=CC1C(C)=CCCC1(C)C` (stereo not given) here?
A: The outcome was “inactive”.

Q: For `C[C@]12C=CC(=O)C=C1CC[C@@H]1[C@@H]2C(=O)C[C@@]2(C)[C@H]1CC[C@]2(O)C(=O)CO`, which outcome is on record?
A: Its outcome is “inactive”.

Q: Which outcome does the source give for `CCCCN(CCCC)CCCC` here?
A: The outcome was “inactive”.

Q: With `Cc1ccc(N(C)C)cc1` as the compound, how does the outcome read?
A: Its outcome is “inactive”.

Q: For `Oc1ccc2ccccc2c1N=Nc1ccccc1`, which outcome is on record?
A: The outcome was “inactive”.

Q: With `O=C(N[C@@H](Cc1ccccc1)[C@@H](O)C(=O)N1C[C@@H](O)[C@@H](O)C1)c1cc2cc(Cl)ccc2[nH]1` as the compound, how does the outcome read?
A: Its outcome is “inactive”.

Q: Which AC50 does the source give for `CCc1c(C(=O)NN2CCCCC2)nn(-c2ccc(Cl)cc2Cl)c1-c1ccc(Br)cc1` here?
A: The AC50 was 7.2 µM (active).

Q: For `CC1(C)CC(N=C=O)CC(C)(CN=C=O)C1` (stereo not given), which outcome is on record?
A: Its outcome is “inactive”.

Q: With `COc1cc(-c2nc(NC(=O)c3cc4cc(C)cc(C)c4n3CC(=O)O)sc2CCC2CCCCC2)c(OC)cc1Cl` as the compound, how does the AC50 read?
A: Its AC50 is 1.64 µM (active).

Q: With `CCCc1cc(=O)[nH]c(=S)[nH]1` as the compound, how does the outcome read?
A: Its outcome is “inactive”.

Q: With `CN1CCCC1=O` as the compound, how does the outcome read?
A: The outcome was “inactive”.

Q: With `NC(=O)Cn1c(=O)cc(CCN2CCN(c3nccc4sccc34)CC2)c2ccc(F)cc21` as the compound, how does the outcome read?
A: Its outcome is “inactive”.

Q: With `CNCc1cc(F)ccc1Oc1ccc(Cl)c(Cl)c1` as the compound, how does the outcome read?
A: Its outcome is “inactive”.

Q: For `Nc1ccc(S(=O)(=O)c2ccc(N)cc2)cc1`, which outcome is on record?
A: Its outcome is “inactive”.

Q: For `CCCCCC(=O)O`, which outcome is on record?
A: Its outcome is “inactive”.

Q: With `CCCCCCCCCCCCCCCCCC(=O)O` as the compound, how does the outcome read?
A: Its outcome is “inactive”.

Q: With `Cc1ccc(C(C)C)c(O)c1` as the compound, how does the outcome read?
A: The outcome was “inactive”.

Q: Which outcome does the source give for `COc1ccc2c(c1)c(CC(=O)O)c(C)n2C(=O)c1ccc(Cl)cc1` here?
A: Its outcome is “inactive”.

Q: For `Cc1nc(-c2ccc3c(c2)CCN(CCC2CCC(NC(=O)/C=C/c4ccc(F)cc4)CC2)CC3)no1` (stereo not given), which outcome is on record?
A: The outcome was “inactive”.

Q: With `CC(C)(C)c1cc(O)c(C(C)(C)C)cc1O` as the compound, how does the outcome read?
A: Its outcome is “inactive”.

Q: With `CCCCCCCCCCCCCCCC` as the compound, how does the outcome read?
A: The outcome was “inactive”.

Q: For `COc1cc(S(=O)(=O)O)c(C)cc1N=Nc1c(O)ccc2cc(S(=O)(=O)O)ccc12`, which outcome is on record?
A: Its outcome is “inactive”.

Q: For `NCC1(Cc2noc(=O)[nH]2)CCCCC1`, which outcome is on record?
A: The outcome was “inactive”.

Q: Which outcome does the source give for `O=C(O)CCCCC(=O)O` here?
A: The outcome was “inactive”.

Q: Which outcome does the source give for `Cc1c(C(=O)O)c(O)cc2c1C(=O)c1c(O)c([C@@H]3O[C@H](CO)[C@@H](O)[C@H](O)[C@H]3O)c(O)c(O)c1C2=O` here?
A: The outcome was “inactive”.

Q: For `Cc1oc(-c2ccccc2)nc1CCOc1cccc2c1ccn2CCC(=O)O`, which outcome is on record?
A: The outcome was “inactive”.

Q: With `COc1ccc(C)cc1N` as the compound, how does the outcome read?
A: The outcome was “inactive”.

Q: For `O=c1[nH]cc(F)c(=O)[nH]1`, which outcome is on record?
A: The outcome was “inactive”.

Q: Which outcome does the source give for `CCCCc1ccc2c(n1)[C@@H](c1ccc(OC)cc1C[C@H](C)C(=O)O)[C@H](C(=O)O)[C@H]2c1ccc2c(c1)OCO2` here?
A: Its outcome is “inactive”.

Q: For `NS(=O)(=O)c1cc2c(cc1Cl)NCNS2(=O)=O`, which outcome is on record?
A: The outcome was “inactive”.

Q: For `CCCCCCCCCCCC(=O)OC`, which outcome is on record?
A: The outcome was “inactive”.

Q: For `Cc1cccc([N+](=O)[O-])c1C`, which outcome is on record?
A: Its outcome is “inactive”.

Q: For `C[Si]1(C)O[Si](C)(C)O[Si](C)(C)O[Si](C)(C)O1`, which outcome is on record?
A: The outcome was “inactive”.

Q: Which outcome does the source give for `Nc1ccc2c(c1)C(=O)c1ccccc1C2=O` here?
A: The outcome was “inactive”.

Q: Which outcome does the source give for `Nc1ccccc1N` here?
A: The outcome was “inactive”.

Q: For `C=CCOC(=O)c1ccccc1C(=O)OCC=C`, which outcome is on record?
A: The outcome was “inactive”.

Q: For `O=C(OCCCCCOC(=O)c1ccccc1)c1ccccc1`, which outcome is on record?
A: The outcome was “inactive”.

Q: Which outcome does the source give for `CCOc1ccc2c(c1)C(C)=CC(C)(C)N2` here?
A: The outcome was “inactive”.

Q: With `CC(=O)OCCOCCOCCOC(C)=O` as the compound, how does the outcome read?
A: Its outcome is “inactive”.

Q: With `Cc1nc(C)nc(N2C[C@@H](C)N(c3ccnc([C@@H](C)O)n3)[C@@H](C)C2)n1` as the compound, how does the outcome read?
A: Its outcome is “inactive”.
